According to paper PMC5540273 (PLoS ONE, 2017):

system: T1, ASK1; conditions: concentration: 1 μM, replicates: in singlicate; n = 1
T1 construct: gene MAP3K5
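Note: KINOMEscan kinase panel screen.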

Compound | %Inh [%]
O=C1NC(=O)C(c2ccccc2Cl)=C1Nc1cccc(Cl)c1 [SB-342409] | 8
COc1ccc(C2=C(Nc3cccc(O)c3)C(=O)NC2=O)cc1 [SB-390766] | 35
CN(C)CCNS(=O)(=O)c1ccc(-c2ccnc3[nH]ccc23)cc1 [GSK977620] | 0
CC(C)c1nc(-c2cccc(NS(=O)(=O)c3c(F)cccc3F)c2)c(-c2ccnc(Nc3ccc(N4CCOCC4)nc3)n2)s1.Cl [GSK1723980] | 0
CCn1cnc2c(NCc3ccccc3)ncnc21 [SKF-96418] | 0
COC(=O)Nc1nc2cc(Oc3ccc(NC(=O)Nc4cccc(SC)c4)cc3)ccc2[nH]1.Cl [GW697999] | 2
O=C(Nc1n[nH]c2nc(-c3cccc(O)c3)ccc12)C1CC1 [SB-711805] | 0
CN(c1ccc(F)c(NC(=O)c2cccc(OC(C)(C)C#N)c2Cl)c1)c1ccc2nc(NC(=O)C3CC3)sc2n1 | 0
Cc1nn2c(=O)cc(N3CCO[C@H](C)C3)nc2n1Cc1cccc(Cl)c1Cl [GSK2373693] | 8
Cl.O=C(Nc1ccc(Oc2ccc3[nH]c(NC(=O)c4ccco4)nc3c2)cc1)Nc1cc(C(F)(F)F)ccc1F [GW683134] | 0
N#CC1(c2cccc(C(=O)Nc3cccc(Oc4ccc5nc(NC(=O)C6CC6)sc5n4)c3)c2)CC1 | 0
COC(=O)Nc1nc2ccc(Oc3ccc(CC(=O)Nc4cc(C(F)(F)F)ccc4F)cc3)cc2[nH]1 [GW680903] | 3
